The text below walks through data of PubChem BioAssay.

Values without a mark were called inactive. Activity calls are given as the source filed them.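 The calls were made as follows, unless noted: active = compounds that lower survival of HCT116 colon cancer cells in the luminescence readout, no numeric limit stated; inactive = the rest.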

The first test can be described thus: HCT116 colon cancer cell growth inhibition, primary screen, CellTiter-Glo luminescence, NPC library (AID 1117342). The note with it: at 20 µM (top of the series).
As for `CCCn1cnc2c1c(=O)n(CCCCC(C)=O)c(=O)n2C`, the inhibition of viability is 20.6%.
For `Cc1c(C)n(CCN(C)C)c2ccc(C(=O)OCCN(C)C)cc12`, the inhibition of viability is 27.7%.
Consider `O=C(O)C1(C(=O)O)CCC1.[NH2-].[NH2-].[Pt+2]`, for which the inhibition of viability was 31.7%.
For `N[C@@H](Cc1ccc(O)cc1)C(=O)O`, the inhibition of viability was 3.9%.
Regarding `CCCC(=O)O[C@]1(C(=O)CO)CC[C@H]2[C@@H]3CCC4=CC(=O)CC[C@]4(C)[C@H]3[C@@H](O)C[C@@]21C`, the inhibition of viability was 24.2%.
Regarding `O=C(O)C(S)C(S)C(=O)O` (stereo not drawn), the inhibition of viability is -11.3%.
Consider `CC(C)=CCC[C@@](C)(O)[C@H]1CC=C(C)CC1`, for which the inhibition of viability was -4.77%.
For `C[C@]12CC[C@@H]3c4ccc(O)cc4CC[C@H]3[C@@H]1CC[C@@H]2OC(=O)CCC1CCCC1`, the inhibition of viability is 6.73%.
The same measure, in the same setting: under `CC(=O)N(c1onc(C)c1C)S(=O)(=O)c1ccc(N)cc1` stands -3.87%.
On to `C#C[C@]1(OC(C)=O)CC[C@H]2[C@@H]3CCC4=C/C(=N/O)CC[C@@H]4[C@H]3CC[C@@]21CC`, for which the inhibition of viability is 99.1% (active).
Turning to `C[C@]12CCC(=O)C=C1CC[C@H]1[C@@H]3CC[C@](O)(C(=O)CO)[C@@]3(C)C[C@H](O)[C@@]12F`, the inhibition of viability was -8.17%.
Regarding `c1ccc2ccccc2c1`, the inhibition of viability is 14.8%.
On to `Cc1c(-c2ccc(O)cc2)n(Cc2ccc(OCCN3CCCCCC3)cc2)c2ccc(O)cc12`, for which the inhibition of viability was 99.7% (active).
Consider `CC(=C(CCOC(=O)C(C)C)SSC(CCOC(=O)C(C)C)=C(C)N(C=O)Cc1cnc(C)nc1N)N(C=O)Cc1cnc(C)nc1N`, for which the inhibition of viability is 30.9%.
Consider `Cc1cc(-c2ccc(N=Nc3c(S(=O)(=O)O)cc4cc(S(=O)(=O)O)cc(N)c4c3O)c(C)c2)ccc1N=Nc1c(S(=O)(=O)O)cc2cc(S(=O)(=O)O)cc(N)c2c1O`, for which the inhibition of viability was 22.2%.
For the molecule `O=[N+]([O-])c1cccc(S(=O)(=O)NCCNS(=O)(=O)c2cccc([N+](=O)[O-])c2)c1`, the inhibition of viability is 7.6%.
On to `CC(C)Cn1cnc2c1c(=O)n(C)c(=O)n2C`, for which the inhibition of viability is 31.9%.
Regarding `CCCCC(=O)O[C@]1(C(=O)CO)CC[C@H]2[C@@H]3CCC4=CC(=O)CC[C@]4(C)[C@H]3[C@@H](O)C[C@@]21C`, the inhibition of viability was 7.7%.
For `C[C@@H]1CCC[C@H](C)N1`, the inhibition of viability was -4.9%.
With `CN(C)CCCO[C@@H]1[C@H]2OC(C)(C)O[C@H]2O[C@@H]1C(O)CO` (stereo partly drawn), the inhibition of viability was 55.2% (active).
Still for that read-out and setting: under `CCN(CC)C(=O)c1cccnc1` stands 14.5%.
On the same count and under the same terms, under `O=C(O)c1cc(N=Nc2ccc(O)c(C(=O)O)c2)ccc1O` stands 20.6%; under `CC(=O)Oc1ccc2c(c1)CC[C@@H]1[C@@H]2CC[C@]2(C)[C@@H](O)CC[C@@H]12`, 41.6%; under `CCOc1ccccc1C(N)=O`, 22.9%.
The same measure, in the same setting: under `CCCCCCCCCCCCCCCCCC[N+](C)(C)CCC[Si](OC)(OC)OC` stands 12.9%.
As to `N[C@H]1C(O)O[C@H](CO)[C@@H](O)[C@@H]1O` (stereo partly drawn), the inhibition of viability is -4.93%.
With `Cc1ccc2nc(N)[nH]c(=O)c2c1Sc1ccncc1`, the inhibition of viability is 81.5% (active).
Turning to `CN1C[C@@H]2C[C@H]1CN2c1cc2c(cc1F)c(=O)c(C(=O)O)cn2C1CC1`, the inhibition of viability was 3.9%.
`CO[C@H]1O[C@@H]2O[C@@]3(C)CC[C@H]4[C@H](C)CC[C@@H]([C@@H]1C)[C@@]24OO3`: the inhibition of viability is -3%.

The next test is described as follows: reduced SW480 viability measured with CellTiter-Glo, NPC library, primary (AID 1117343;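 active = compounds that lower viability of the colon cancer cells in the luminescence readout, with no numeric limit stated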). The note with it: CellTiter-Glo luminescence; at 20 µM (top of the series) unless noted. (In general: Cellular ATP, detected with luciferase, serves as a proxy for viable cell number.)
With `CCCn1cnc2c1c(=O)n(CCCCC(C)=O)c(=O)n2C`, the viability decrease (inhibition) is -2.8%.
The same measure, in the same setting: with `Cc1c(C)n(CCN(C)C)c2ccc(C(=O)OCCN(C)C)cc12` the figure was 71.7% (active); with `O=C(O)C1(C(=O)O)CCC1.[NH2-].[NH2-].[Pt+2]`, 2.3%; with `N[C@@H](Cc1ccc(O)cc1)C(=O)O`, -0.8%.
Same read-out and setting: with `CCCC(=O)O[C@]1(C(=O)CO)CC[C@H]2[C@@H]3CCC4=CC(=O)CC[C@]4(C)[C@H]3[C@@H](O)C[C@@]21C` the figure was 19.8%.
Take `O=C(O)C(S)C(S)C(=O)O` (stereo not drawn): the viability decrease (inhibition) was -31.1%.
With `CC(C)=CCC[C@@](C)(O)[C@H]1CC=C(C)CC1`, the viability decrease (inhibition) was -13%.
Still for that read-out and setting: under `C[C@]12CC[C@@H]3c4ccc(O)cc4CC[C@H]3[C@@H]1CC[C@@H]2OC(=O)CCC1CCCC1` stands 27%; under `CC(=O)N(c1onc(C)c1C)S(=O)(=O)c1ccc(N)cc1`, 30.4%; under `C#C[C@]1(OC(C)=O)CC[C@H]2[C@@H]3CCC4=C/C(=N/O)CC[C@@H]4[C@H]3CC[C@@]21CC`, 102% (active).
For the molecule `C[C@]12CCC(=O)C=C1CC[C@H]1[C@@H]3CC[C@](O)(C(=O)CO)[C@@]3(C)C[C@H](O)[C@@]12F`, the viability decrease (inhibition) is -20%.
Consider `c1ccc2ccccc2c1`, for which the viability decrease (inhibition) was -4.5%.
Consider `Cc1c(-c2ccc(O)cc2)n(Cc2ccc(OCCN3CCCCCC3)cc2)c2ccc(O)cc12`, for which the viability decrease (inhibition) was 102% (active).
With `CC(=C(CCOC(=O)C(C)C)SSC(CCOC(=O)C(C)C)=C(C)N(C=O)Cc1cnc(C)nc1N)N(C=O)Cc1cnc(C)nc1N`, the viability decrease (inhibition) was -6.3%.
The same measure, in the same setting: under `Cc1cc(-c2ccc(N=Nc3c(S(=O)(=O)O)cc4cc(S(=O)(=O)O)cc(N)c4c3O)c(C)c2)ccc1N=Nc1c(S(=O)(=O)O)cc2cc(S(=O)(=O)O)cc(N)c2c1O` stands 37.9%; under `O=[N+]([O-])c1cccc(S(=O)(=O)NCCNS(=O)(=O)c2cccc([N+](=O)[O-])c2)c1`, 6.5%.
Regarding `CC(C)Cn1cnc2c1c(=O)n(C)c(=O)n2C`, the viability decrease (inhibition) is -1.5%.
With `CCCCC(=O)O[C@]1(C(=O)CO)CC[C@H]2[C@@H]3CCC4=CC(=O)CC[C@]4(C)[C@H]3[C@@H](O)C[C@@]21C`, the viability decrease (inhibition) was 6.4%.
For the molecule `C[C@@H]1CCC[C@H](C)N1`, the viability decrease (inhibition) was 6.2%.
Take `CN(C)CCCO[C@@H]1[C@H]2OC(C)(C)O[C@H]2O[C@@H]1C(O)CO` (stereo partly drawn): the viability decrease (inhibition) was 13.2%.
Still for that read-out and setting: under `CCN(CC)C(=O)c1cccnc1` stands -1.1%; under `O=C(O)c1cc(N=Nc2ccc(O)c(C(=O)O)c2)ccc1O`, -10.4%.
As to `CC(=O)Oc1ccc2c(c1)CC[C@@H]1[C@@H]2CC[C@]2(C)[C@@H](O)CC[C@@H]12`, the viability decrease (inhibition) was 72.9% (active).
With `CCOc1ccccc1C(N)=O`, the viability decrease (inhibition) is 31.4%.
As to `CCCCCCCCCCCCCCCCCC[N+](C)(C)CCC[Si](OC)(OC)OC`, the viability decrease (inhibition) was -2.9%.
`N[C@H]1C(O)O[C@H](CO)[C@@H](O)[C@@H]1O` (stereo partly drawn): the viability decrease (inhibition) was -42%.
Regarding `Cc1ccc2nc(N)[nH]c(=O)c2c1Sc1ccncc1`, the viability decrease (inhibition) is 78.8% (active).
Consider `CN1C[C@@H]2C[C@H]1CN2c1cc2c(cc1F)c(=O)c(C(=O)O)cn2C1CC1`, for which the viability decrease (inhibition) was -13%.
Regarding `CO[C@H]1O[C@@H]2O[C@@]3(C)CC[C@H]4[C@H](C)CC[C@@H]([C@@H]1C)[C@@]24OO3`, the viability decrease (inhibition) was 2.9%.
